Measured values reported in the supplement of paper PMC9135407.
Where a name gives a salt, the structure may show the parent alone. In all, about 5,800 compounds went through this assay and about 620 (11%) showed activity. The entries come from a sample that favours actives as a whole. A number with no mark means an inactive call.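 The calls were made as follows: active = score above a cut-off or among the top three wells of a plate; in these data no inactive exceeds 0.85.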

Tested on: primary human hepatic stellate cells (donor 1)
Assay: scaled lipid accumulation score (0 = DMSO-like, 1 = nortriptyline-like); higher = stronger HSC inactivation (lipid re-accumulation), active = hit call of the paper
Conditions: 48 h
[1] = library stock concentration: 10 mM
[2] = library stock concentration: 1 mM
[3] = library stock concentration: 400 uM
[4] = library stock concentration: 2 mM
[5] = library stock concentration: 3.33 mM

## NC(C(=O)O)c1ccc(C(=O)O)c(C(=O)O)c1 (racemic)
[1]
  scaled lipid accumulation score: ≤ -0.006

## C[C@@H]1CN(c2c(F)c(F)c3c(=O)c(C(=O)O)cn(C4CC4)c3c2F)C[C@H](C)N1
[1]
  scaled lipid accumulation score: ≤ 0

## N=C(NO)NCC[C@H](N)C(=O)O
[2]
  scaled lipid accumulation score: ≤ 0

## CC(=O)Oc1cccc(O)c1 [Resorcinol monoacetate]
[1]
  scaled lipid accumulation score: 0.063
Library stock concentration: 13.1 mM
  scaled lipid accumulation score: ≤ 0

## CCCCCCCC/C=C\C/C=C\C/C=C\CCCC(=O)NCCO [5(Z),8(Z),11(Z)-Eicosatrienoic Acid Ethanolamide]
[2]
  scaled lipid accumulation score: 0.015

## CCCCCCCC/C=C\C/C=C\C/C=C\CCCC(=O)NCCO [Mead ethanolamide]
[2]
  scaled lipid accumulation score: 0.017

## CCCCCCCCCCCCCCCC(=O)O[C@H](CC(=O)O)C[N+](C)(C)C
[1]
  scaled lipid accumulation score: 0.027

## CCCOc1ccc(C=C2SC(=O)NC2=O)cc1
Library stock concentration: 80 uM
  scaled lipid accumulation score: ≤ -0.001
[3]
  scaled lipid accumulation score: ≤ -0.001
[4]
  scaled lipid accumulation score: ≤ -0.001
[1]
  scaled lipid accumulation score: ≤ -0.001

## OCC(O)CCO/N=C1\C(c2c(O)[nH]c3ccccc23)=Nc2ccccc21 (stereo not drawn) [Indirubin Derivative E804]
[5]
  scaled lipid accumulation score: ≤ 0

## Fc1ccc([C@@H]2CCNC[C@H]2COc2ccc3c(c2)OCO3)cc1 [Paroxetine]
[1]
  scaled lipid accumulation score: 0.634

## Cl.Fc1ccc([C@@H]2CCNC[C@H]2COc2ccc3c(c2)OCO3)cc1 [Paroxetine Hydrochloride]
  scaled lipid accumulation score: 1.22 (active)

## Fc1ccc([C@@H]2CCNC[C@H]2COc2ccc3c(c2)OCO3)cc1 [Paroxetine HCl] [listing 1 of 2 here]
[1]
  scaled lipid accumulation score: 0.355

## Cl.Fc1ccc([C@@H]2CCNC[C@H]2COc2ccc3c(c2)OCO3)cc1 [Paroxetine HCl]
[5]
  scaled lipid accumulation score: 0.491 (active)

## c1ccc(N2CCN(CCCOc3ccc4c(c3)OCO4)CC2)cc1 [BP 554 maleate]
[1]
  scaled lipid accumulation score: ≤ 0

## Fc1ccc([C@@H]2CCNC[C@H]2COc2ccc3c(c2)OCO3)cc1 [Paroxetine hydrochloride hemihydrate (MW = 374.83)]
[1]
  scaled lipid accumulation score: 0.836

## Fc1ccc([C@@H]2CCNC[C@H]2COc2ccc3c(c2)OCO3)cc1 [Paroxetine HCl] [listing 2 of 2 here]
Library stock concentration: 6.1 mM
  scaled lipid accumulation score: 1.01 (active)

## Fc1ccc([C@@H]2CCNC[C@H]2COc2ccc3c(c2)OCO3)cc1 [Paroxetine hydrochloride]
[1]
  scaled lipid accumulation score: 0.808

## COc1cc(F)c(C(C)C)cc1-c1ccc(C(F)(F)F)cc1CN1C(=O)O[C@H](c2cc(C(F)(F)F)cc(C(F)(F)F)c2)[C@@H]1C [Anacetrapib (MK-0859)]
[5]
  scaled lipid accumulation score: ≤ 0
[1]
  scaled lipid accumulation score: ≤ 0

## C=C1C[C@@H](O)[C@H](/C=C/[C@@H](O)CCCCC)[C@H]1C/C=C\CCCC(=O)O [9-deoxy-9-methylene Prostaglandin E2]
[2]
  scaled lipid accumulation score: 0.01

## Cc1cc(C)cc(NC(=O)Cc2ccc(OC(C)(C)C(=O)O)cc2)c1 [Efaproxiral Sodium]
[5]
  scaled lipid accumulation score: ≤ 0
[1]
  scaled lipid accumulation score: ≤ -0.001

## O=C1Cc2c([nH]c3ccc([N+](=O)[O-])cc23)-c2ccccc2N1 [Alsterpaullone]
[5]
  scaled lipid accumulation score: ≤ 0

## COc1ccc(/C=C/C(=O)Nc2c(O)cccc2C(=O)O)cc1OC
[2]
  scaled lipid accumulation score: ≤ 0

## O=C(c1ccccc1)c1ccc2n1CCC2C(=O)O (stereo not drawn) [Ketorolac (tromethamine salt)]
[2]
  scaled lipid accumulation score: ≤ 0

## O=C(c1ccccc1)c1ccc2n1CCC2C(=O)O (stereo not drawn) [Ketorolac tris salt]
[1]
  scaled lipid accumulation score: ≤ -0.055

## O=C(c1ccccc1)c1ccc2n1CCC2C(=O)O (stereo not drawn)
[1]
  scaled lipid accumulation score: ≤ 0

## O=C(c1ccccc1)c1ccc2n1CCC2C(=O)O (stereo not drawn) [Ketorolac]
[5]
  scaled lipid accumulation score: ≤ 0
[1]
  scaled lipid accumulation score: ≤ 0

## O=C(c1ccccc1)c1ccc2n1CCC2C(=O)O (stereo not drawn) [Ketorolac tromethamine]
  scaled lipid accumulation score: ≤ 0
Library stock concentration: 5.3 mM
  scaled lipid accumulation score: ≤ 0
[1]
  scaled lipid accumulation score: 0.024

## O=C(c1cccnc1)N1CCOCC1
[1]
  scaled lipid accumulation score: 0.163

## COC(=O)[C@]12CCC(C)(C)C[C@H]1[C@H]1C(=O)C=C3[C@@]4(C)C=C(C#N)C(=O)C(C)(C)[C@@H]4CC[C@@]3(C)[C@]1(C)CC2 [Bardoxolone Methyl]
[5]
  scaled lipid accumulation score: 0.195
[1]
  scaled lipid accumulation score: 0.183

## CC(C)OC(=O)CCC/C=C\C[C@@H]1[C@@H](/C=C/[C@@H](O)COc2cccc(C(F)(F)F)c2)[C@H](O)C[C@@H]1O
[1]
  scaled lipid accumulation score: ≤ 0

## O=C(/C=C\n1cnc(-c2cc(C(F)(F)F)cc(C(F)(F)F)c2)n1)NNc1cnccn1
[5]
  scaled lipid accumulation score: ≤ -0.009
[1]
  scaled lipid accumulation score: 0.384

## CC1(C)S[C@@H]2[C@H](NC(=O)[C@H](NC(=O)N3CCN(S(C)(=O)=O)C3=O)c3ccccc3)C(=O)N2[C@H]1C(=O)O [Mezlocillin Sodium]
[5]
  scaled lipid accumulation score: ≤ 0
[1]
  scaled lipid accumulation score: 0.043

## C[C@@H](CN1CCC(n2c(=O)[nH]c3cc(Cl)ccc32)CC1)NC(=O)c1ccc2ccccc2c1.Cl
[1]
  scaled lipid accumulation score: 1.12 (active)

## C[C@@H](CN1CCC(n2c(=O)[nH]c3cc(Cl)ccc32)CC1)NC(=O)c1ccc2ccccc2c1
[2]
  scaled lipid accumulation score: 0.02

## O=C(NCCN1CCC(n2c(=O)[nH]c3cc(Cl)ccc32)CC1)c1ccc(F)cc1 [Halopemide]
[2]
  scaled lipid accumulation score: ≤ 0

## Brc1ccc(C2CN3CCSC3=N2)cc1 (single isomer, unassigned; (-)) [(-)-p-Bromotetramisole Oxalate]
[5]
  scaled lipid accumulation score: ≤ -0.009
[1]
  scaled lipid accumulation score: 0.192

## C=CCNC(=O)c1cc([N+](=O)[O-])cc2c(=O)[nH]c(Nc3ccc(Cl)c(Cl)c3)nc12
[1]
  scaled lipid accumulation score: 0.02

## Cc1nc(-c2ccccc2)c(-c2ccncc2)o1
[5]
  scaled lipid accumulation score: ≤ 0

## CCc1cccc(CC)c1NC(=O)N1Cc2[nH]nc(NC(=O)c3ccc(N4CCN(C)CC4)cc3)c2C1
[5]
  scaled lipid accumulation score: 0.21
[1]
  scaled lipid accumulation score: 0.34

## CO[C@@H](C(=O)N1Cc2[nH]nc(NC(=O)c3ccc(N4CCN(C)CC4)cc3)c2C1)c1ccccc1 [listing 1 of 2 here]
[3]
  scaled lipid accumulation score: ≤ -0.005
[4]
  scaled lipid accumulation score: ≤ -0.005
[5]
  scaled lipid accumulation score: 0.533
[1]
  scaled lipid accumulation score: 0.779

## CO[C@@H](C(=O)N1Cc2[nH]nc(NC(=O)c3ccc(N4CCN(C)CC4)cc3)c2C1)c1ccccc1 [listing 2 of 2 here]
[1]
  scaled lipid accumulation score: 0.915 (active)
